Values joined by “and” are separate entries in the source; they are usually repeats but may differ in a detail not shown here. Equal entries are not always repeated. This is part of a sample that, as a whole, favours compounds with a hit. Of some 83,000 tested, about 20% had one in any assay.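 Results are percent growth after 48 hours of single-concentration exposure. 100 means growth as in untreated cells, lower positive values show inhibition; negative values down to -100 show cell death.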 Active and inactive are the calls of the source. Rule for the calls: active = growth percent below 10; inactive = the rest.
How the values were obtained:
Assay in all cases: NCI-60 one-dose screen, 48 h (100 = growth as untreated, 0 = no growth, -100 = all killed)
Details in all cases: 10 µM unless noted
[1] = test system: SK-MEL-2 melanoma
[2] = test system: EKVX NSCLC
[3] = test system: SN12C renal
[4] = test system: UO-31 renal
[5] = test system: TK-10 renal
[6] = test system: ACHN renal
[7] = test system: CAKI-1 renal
[8] = test system: A498 renal
[9] = test system: CCRF-CEM leukemia
[10] = test system: MOLT-4 leukemia
[11] = test system: SR leukemia
[12] = test system: RPMI-8226 leukemia
[13] = test system: OVCAR-8 ovarian
[14] = test system: OVCAR-5 ovarian
[15] = test system: OVCAR-4 ovarian
[16] = test system: SK-OV-3 ovarian
[17] = test system: IGROV1 ovarian
[18] = test system: OVCAR-3 ovarian
[19] = test system: HS 578T breast
[20] = test system: NCI/ADR-RES ovarian

Measured: growth

COc1ccccc1NC(=O)OCC#CCOC(=O)Nc1ccccc1OC
inactive: [1] 95.2% and 95% | [2] 99% and 96.1% | [3] 107% and 92.4% | [4] 71.4% and 80.2% | [5] 99.2% and 91.2% | [6] 104% and 100% | [7] 94.3% and 88.6% | [8] 87.5% and 92.8% | [9] 83.1% and 91.5% | [10] 72.4% | [11] 88% and 61.5% | [12] 90.2% and 72.3% | [13] 106% and 97.6% | [14] 98.9% and 98.3% | [15] 99.2% and 94% | [16] 104% and 94.8% | [17] 108% and 83.5% | [18] 127% and 86.4% | [19] 99.7% and 76.3% | [20] 98.7% and 92.7%

Clc1nc(Oc2ccccc2)nc(-c2cn(-c3ccccc3)c3ccccc23)n1
active: [1] -49.5% | [11] -31.7% | [18] 7.87%
inactive: [2] 81.3% | [3] 85.9% | [4] 17% | [5] 114% | [6] 68.7% | [7] 13.4% | [8] 128% | [9] 27.2% | [10] 47% | [12] 49.1% | [13] 38.8% | [14] 101% | [15] 98.8% | [16] 103% | [17] 28.3% | [19] 44.1% | [20] 84.9%

O[C@H](c1cc(C(F)(F)F)nc2c(C(F)(F)F)cccc12)[C@@H]1CCCCN1
inactive: [1] 73.6% and 52.5% | [2] 65.5% and 82.8% | [3] 65.9% and 55.1% | [4] 50.5% and 31.7% | [5] 56.9% and 63.8% | [6] 40.1% and 45.8% | [7] 72.7% and 50.9% | [8] 67% and 52% | [9] 76.5% and 71.6% | [10] 32.7% | [11] 11.7% | [12] 70.1% and 79.2% | [13] 80.3% and 64.2% | [14] 79.5% and 69.3% | [15] 69.7% and 59.8% | [16] 79.1% and 74.6% | [17] 47.8% and 46.4% | [18] 68.1% and 55% | [19] 66.3% and 63% | [20] 65.7% and 56.1%

Nc1nc(SC/C=C/CCl)c2[nH]cnc2n1
inactive: [1] 120% and 95% | [2] 95% and 98.7% | [3] 108% and 111% | [4] 87% and 94.3% | [5] 109% and 95% | [6] 110% and 101% | [7] 105% and 112% | [8] 83.6% and 91.6% | [9] 96.6% | [10] 97.1% and 76.3% | [11] 77.5% | [12] 100% | [13] 103% and 97.6% | [14] 109% and 101% | [15] 116% and 100% | [16] 99.4% and 112% | [17] 114% and 97.3% | [18] 117% and 120% | [19] 112% and 125% | [20] 103% and 106%

O=C(O)CSCc1nc2ccccc2[nH]1
inactive: [1] 105% | [2] 117% | [3] 93.1% | [4] 93.3% | [5] 121% | [6] 99.8% | [7] 107% | [8] 97% | [9] 93.7% | [10] 99.5% | [11] 96.5% | [12] 94% | [13] 113% | [14] 110% | [15] 107% | [16] 113% | [17] 109% | [18] 106% | [19] 102% | [20] 101%

OCCN1CCN(CCCN2c3ccccc3Sc3ccc(Cl)cc32)CC1
inactive: [1] 46.5% and 74.9% | [2] 66.8% | [3] 50.2% and 72.8% | [4] 36.1% and 45.1% | [5] 47.8% and 75.4% | [6] 62.3% and 76.1% | [7] 47.9% and 68.8% | [8] 58.4% and 77.8% | [9] 40.6% and 55.9% | [10] 47.9% and 53.3% | [11] 36.6% | [12] 37.6% and 68.9% | [13] 89.3% and 107% | [14] 61.3% and 90.7% | [15] 74.2% and 69.8% | [16] 70% and 87.5% | [17] 47.7% and 57.8% | [18] 83% and 81.5% | [19] 63.1% and 72.3% | [20] 60.9% and 76%

CCCCCN(CCCCC)CC(O)c1cc2c(c3ccccc13)CCCC2 (stereo not given)
inactive: [1] 79.1% and 97.2% | [2] 77.9% and 46% | [3] 72.1% and 75.1% | [4] 39.7% and 44.7% | [5] 87.5% and 73.4% | [6] 55.8% and 49% | [8] 108% and 39.3% | [9] 52.9% and 57.2% | [10] 41.7% and 61.7% | [11] 11.1% and 14.2% | [12] 15.4% and 34.8% | [13] 88.6% and 94.3% | [14] 66.9% and 55.6% | [15] 60.9% and 59.9% | [16] 84.2% and 79% | [18] 71.9% and 54.4% | [20] 70% and 63.7%
85.6% (inactive) and 2.9% (active): [19]
34.5% (inactive) and -32% (active): [7]
48.9% (inactive) and -1.04% (active): [17]
